From PubChem BioAssay (NCI)
This is part of a sample that, as a whole, favours compounds with a hit. Of some 79,000 tested, about 15% had one in any assay. A number with no mark means an inactive call. The source made the active and inactive calls. Cut-off read from the data, not from the text of the source: active = growth inhibition above about 70%; inactive = the rest.

Key:
[1] = NCI Yeast Anticancer Drug Screen. Data for the rad50 strain (AID 155);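 note: 0% = growth of vehicle-only cultures of the same strain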; conditions: S. cerevisiae rad50 strain growth inhibition, hits give high values
Summary of the method: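 Genetically altered yeast (DNA repair pathway); compound treatment; growth inhibition vs vehicle ctrl.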

[2] = NCI Yeast Anticancer Drug Screen. Data for the mec2-1 strain (AID 157); conditions: S. cerevisiae mec2-1 strain, hits give high values
Summary of the method: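 Test agents were screened against the mec2-1 yeast strain, with defined DNA repair or cell cycle alteration. Growth was scored as inhibition against vehicle-only controls.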

[3] = NCI Yeast Anticancer Drug Screen. Data for the sgs1 mgt1 strain (AID 161);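 note: 0% = growth of cultures given vehicle only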; conditions: S. cerevisiae sgs1 mgt1 strain, hits give high values
Summary of the method: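 Mutant yeast exposed to compound; growth scored against vehicle-only wells.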

[4] = NCI Yeast Anticancer Drug Screen. Data for the cln2 rad14 strain (AID 165);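 note: 0% = growth equal to vehicle treated cultures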; conditions: S. cerevisiae cln2 rad14 strain, hits give high values
Summary of the method: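 Growth of compound-exposed yeast (cln2 rad14 genotype) measured and expressed as inhibition relative to vehicle.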

[5] = NCI Yeast Anticancer Drug Screen. Data for the bub3 strain (AID 167); conditions: S. cerevisiae bub3 mutant strain, hits give high values
Summary of the method: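 Yeast carrying a defined mutation is treated with each compound, and growth is compared with that of vehicle-exposed cells to give inhibition.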

[6] = NCI Yeast Anticancer Drug Screen. Data for the mlh1 rad18 strain (AID 175); conditions: S. cerevisiae mlh1 rad18 strain growth inhibition, hits give high values
Summary of the method: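 In this whole-cell yeast screen, a strain with altered DNA damage repair is challenged with compound, and its growth is measured against matched vehicle-treated controls.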

[7] = at 5.0 µM (retest, dose inferred, filed as 0.5)
[8] = at 50.0 µM (retest, dose inferred, filed as 5.0)

Row | Compound | growth inhibition [1, 7] | growth inhibition [1, 8] | growth inhibition ([1]; at 50.0 µM) | growth inhibition [2, 7] | growth inhibition [2, 8] | growth inhibition ([2]; at 50.0 µM) | growth inhibition [3, 7] | growth inhibition [3, 8] | growth inhibition ([3]; at 50.0 µM) | growth inhibition [4, 7] | growth inhibition [4, 8] | growth inhibition ([4]; at 50.0 µM) | growth inhibition [5, 7] | growth inhibition [5, 8] | growth inhibition ([5]; at 50.0 µM) | growth inhibition [6, 7] | growth inhibition [6, 8] | growth inhibition ([6]; at 50.0 µM)
1 | COC(=O)[C@@H]1c2cc3c(c(O)c2[C@@H](OC)C[C@@]1(C)O)C(=O)c1c(O)cc2c(c1C3=O)OC1O[C@@]2(C)[C@H](O)[C@@H](N(C)C)[C@@H]1O | 15% | 98% (active) | 64.2% | 10% | 95% (active) | 94% (active) | 9% | 98% (active) | 94% (active) | 4% | 97% (active) | 87.5% (active) | 5% | 97% (active) | 92.8% (active) | 12% | 97% (active) | 92.4% (active)
2 | c1ccc([P+](CCCCCC[P+](c2ccccc2)(c2ccccc2)c2ccccc2)(c2ccccc2)c2ccccc2)cc1 | 61% | 85% (active) | 81.7% (active) | 46% | 94% (active) | 84.8% (active) | 38% | 97% (active) | 83.3% (active) | 36% | 68% | 78.2% (active) | 43% | 77% (active) | 86.6% (active) | 52% | 94% (active) | 81.7% (active)
3 | OC(C/C=N/Nc1ccccc1)(C(F)(F)Cl)C(F)(F)Cl | -13% | 97% (active) | 89.2% (active) | -11% | 99% (active) | 90.9% (active) | -10% | 98% (active) | 91.7% (active) | 2% | 98% (active) | 89.5% (active) | 5% | 98% (active) | 91.8% (active) | -18% | 98% (active) | 89.6% (active)
4 | CC1(C)CC(=O)C2=C(C1)OC1=C(CC(C)(C)CC1=O)C2c1ccccc1[N+](=O)[O-] (configuration not stated) | 22% | 22% | -21.8% | 16% | 12% | -13.3% | 25% | 19% | -13.5% | 23% | 41% | -7.3% | 9% | 5% | -17.6% | 24% | 27% | -17.1%
5 | CCOC(=O)c1ccc(N=Cc2cc(Cl)cc(Cl)c2O)cc1 | 67% | 99% (active) | 86.7% (active) | 72% (active) | 100% (active) | 88.5% (active) | 28% | 84% (active) | 91% (active) | 37% | 85% (active) | 78.9% (active) | 62% | 96% (active) | 87.2% (active) | 52% | 100% (active) | 84.5% (active)
6 | COc1cc2c(c(O)c1OC)-c1c(cc(OC)c(OC)c1OC)CC(C)C(C)C2 (configuration not stated) | -23% | 27% | 66.9% | -23% | 11% | 46.7% | -15% | 63% | 74.7% (active) | -10% | 61% | 51.5% | 9% | 53% | 60% | 6% | 59% | 18.7%
7 | CCCC/C=C1\CCC(CN2CCCCC2)C1=O (configuration not stated) | 44% | 70% (active) | 89.2% (active) | 40% | 60% | 69.8% | 75% (active) | 96% (active) | 85.3% (active) | 59% | 75% (active) | 77.2% (active) | 84% (active) | 98% (active) | 67.2% | 56% | 83% (active) | 88% (active)
8 | Cc1ccnc(NCCN(C)C)c1 | 2% | -1% | 98.5% (active) | 1% | 4% | 98.2% (active) | 3% | 1% | 97.5% (active) | -6% | 1% | 98.3% (active) | -1% | -2% | 99.3% (active) | -1% | -1% | 98.7% (active)
9 | CC(=O)N(C)C1=C(Sc2ccc(C)cc2)C(=O)c2ccccc2C1=O | 95% (active) | 99% (active) | 99.5% (active) | 97% (active) | 100% (active) | 99.7% (active) | 93% (active) | 100% (active) | 99.8% (active) | 83% (active) | 99% (active) | 99.5% (active) | 99% (active) | 99% (active) | 99.6% (active) | 95% (active) | 99% (active) | 99.7% (active)
10 | N#Cc1ccc(OC(=O)Nc2c(Cl)cccc2Cl)cc1 | 46% | 41% | 80.4% (active) | 36% | 42% | 82.2% (active) | 44% | 53% | 86.2% (active) | 34% | 45% | 83.9% (active) | 31% | 70% (active) | 84.3% (active) | 47% | 50% | 83.5% (active)
11 | O=C(O)c1ccc2cc3ccccc3cc2c1 | -16% | 65% | 75.9% (active) | 5% | 48% | 47.4% | -10% | 50% | 63% | -49% | 42% | 61.9% | -29% | 30% | 62.4% | -24% | 58% | 54.1%
12 | CCCCCCCCCCCCCCSC(=NCC)NCC | 99% (active) | 99% (active) | 99.2% (active) | 100% (active) | 100% (active) | 99.5% (active) | 100% (active) | 100% (active) | 99.2% (active) | 99% (active) | 99% (active) | 97.4% (active) | 99% (active) | 99% (active) | 99.3% (active) | 99% (active) | 99% (active) | 99% (active)
13 | Cc1ccc(Sc2ccc3ccccc3n2)cc1 | 2% | -34% | 36% | -3% | 46% | 37.5% | 15% | 37% | 50.2% | -18% | -24% | 50.2% | 1% | 30% | 67% | 0% | 18% | 2.25%
14 | NNc1ccccc1F | -34% | 96% (active) | 99.2% (active) | -32% | 97% (active) | 99.7% (active) | -42% | 92% (active) | 97.8% (active) | -41% | 65% | 98% (active) | -45% | 44% | 99.2% (active) | -58% | 95% (active) | 98.9% (active)
15 | COC(=O)C1=C(/C=C/C(C)=O)NC(C)=C(C(=O)OC(C)C)C1c1ccccc1Cl (configuration not stated) | 40% | 95% (active) | 49.3% | 34% | 97% (active) | 62.5% | 37% | 96% (active) | 24.5% | 65% | 95% (active) | 33.5% | 40% | 97% (active) | 41.2% | 34% | 95% (active) | 51.4%
16 | Oc1c(Cl)cc(Cl)cc1C=Nc1cc(C(F)(F)F)ccc1Cl | 76% (active) | 100% (active) | 91.8% (active) | 50% | 99% (active) | 74.4% (active) | 46% | 100% (active) | 91.7% (active) | 8% | 76% (active) | 55.1% | 5% | 50% | 77.4% (active) | 50% | 99% (active) | 85.9% (active)
17 | O=Cc1ccc(/C=N\Nc2ccccc2)cc1 | 1% | 12% | 82.3% (active) | -5% | 0% | 33.2% | -3% | -4% | 41.9% | 1% | 7% | 34.1% | -1% | 12% | -9.55% | 4% | 30% | 92.3% (active)
18 | Cc1cc(C)c(S(=O)(=O)c2c(C)cc(C)cc2C)c(C)c1 | -3% | -7% | 39% | -4% | -9% | 12.5% | -4% | -4% | 6.2% | -5% | -22% | 41.7% | -3% | -6% | 0.65% | -6% | -12% | 1.15%
19 | CC(=O)/C(=C\c1cccs1)C(=O)CCN(C)C | 11% | 25% | 9.05% | 15% | 28% | 17.2% | 10% | 29% | 34% | 20% | 27% | 19.5% | 4% | 23% | -2.2% | 22% | 30% | 50.1%
